Results taken from PMC5540273 (PLoS ONE, 2017).

What was measured:
Conditions in all cases: concentration: 1 μM, replicates: in singlicate; n = 1
[1] = tested on: T1, JNK3
T1 construct: gene MAPK10

[2] = tested on: KIT-autoinhibited
[3] = tested on: KIT
[4] = tested on: LATS1
[5] = tested on: LATS2
[6] = tested on: LCK
[7] = tested on: LIMK1
[8] = tested on: LIMK2
[9] = tested on: T2, LKB1
T2 construct: gene STK11

[10] = tested on: T3, LOK
T3 construct: gene STK10
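Also: KINOMEscan kinase panel screen.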

SMILES	%Inh [1]	%Inh [2]	%Inh [3]	%Inh [4]	%Inh [5]	%Inh [6]	%Inh [7]	%Inh [8]	%Inh [9]	%Inh [10]
CNc1cc(-c2ccc3c(N)n[nH]c3c2)nc(N)n1 [GSK2224810]	0%	0%	19%	0%	20%	0%	0%	9%	0%	0%
Cc1ccccc1-c1cc(-c2c[nH]nc2-c2ccccn2)ccn1 [GW680061]	32%	0%	39%	0%	0%	5%	0%	0%	0%	0%
CCCCc1nn2ncccc2c1-c1ccnc(NC2CC2)n1 [GW684374]	82%	0%	67%	0%	0%	17%	33%	34%	0%	0%
COc1cccc(CNC(=O)NC2CCN(c3ccnc(Nc4ccc(F)cc4)n3)C2)c1 (centres unmarked) [GSK1379723]	11%	0%	23%	10%	0%	11%	3%	0%	0%	0%
O=C1NC(=O)C(c2ccc(Cl)cc2)=C1Nc1cccc(Cl)c1 [SB-317651]	54%	15%	0%	0%	9%	0%	0%	7%	23%	0%
COC(=O)c1cccc(NC(=O)NC2CCN(c3ccnc(Nc4ccc(OC)cc4)n3)C2)c1 (centres unmarked) [GSK1379746]	0%	0%	44%	0%	0%	11%	0%	3%	0%	0%
CNc1nc(-c2ccc3c(N)n[nH]c3c2)cc(N2C[C@@H](C(=O)Nc3ccccc3)CC[C@H]2C)n1 [GSK2298859]	3%	0%	4%	0%	3%	22%	0%	13%	7%	0%
O=C(Nc1n[nH]c2cc(-c3ccsc3)ccc12)C1CC1 [SB-732932]	30%	0%	56%	2%	15%	0%	0%	0%	0%	3%
CC(=O)c1c(C)c2cnc(Nc3ccc(N4CCNCC4)cn3)nc2n(C2CCCC2)c1=O	0%	0%	0%	15%	26%	0%	0%	99.5%	0%	0%
COc1ccc(-c2coc3ccc(-c4nnc(C)o4)cc23)cc1	0%	0%	1%	0%	0%	0%	0%	0%	5%	0%
Cn1cncc1-c1cc2c(Nc3ccc(OCc4ccccc4)cc3)ncnc2cn1 [GW281179]	1%	0%	39%	0%	0%	24%	11%	6%	0%	0%
Cc1ccc(NC(=O)Nc2ccc(Cl)c(C(F)(F)F)c2)cc1-c1ccc(C(=O)Nc2ccncc2)cc1 [GSK1398470]	0%	45%	99.5%	0%	15%	57%	28%	14%	6%	65%
Nc1cccc(-c2ccc3c(N)n[nH]c3c2)n1 [GSK2192730]	0%	0%	14%	0%	17%	0%	0%	2%	7%	0%
Nc1ncnc2occ(-c3ccc4c(c3)CCN4C(=O)Cc3cc(F)ccc3F)c12 [GSK2645446]	0%	0%	66%	0%	19%	5%	0%	22%	0%	33%
O=C1NC(=O)C(c2ccc(Cl)cc2)=C1Nc1ccc(O)cc1 [SB-340867]	0%	0%	0%	17%	0%	5%	11%	0%	13%	0%
Cc1nccc(-c2c(-c3ccc(F)cc3)ncn2CCCN2CCOCC2)n1.Cl [SB-282975]	43%	9%	0%	0%	0%	27%	11%	10%	0%	9%
CS(=O)(=O)Cc1ccc(Nc2nccc(-c3c(-c4cccc(NC(=O)C5CCCCC5)c4)nn4ncccc34)n2)cc1 [GSK350559]	36%	14%	88%	0%	48%	23%	22%	14%	0%	81%
